# Assay results reported in publication PMC4336329 (PLoS ONE, 2015).
# Screen size: about 310,000 compounds; about 14,000 (4.5%) showed an effect of 50% or more. The effect is printed as a negative number. The full list was thinned out, with strong results kept by preference.
# Molecular target: human ether-à-go-go-related gene (hERG) potassium channel (human, UniProt Q12809)
# Experiment: primary screen, population patch clamp on CHO cells stably expressing hERG; higher = less effect of the substance
# 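Further: peak tail current of the secondary pulse compared with the same well before compound.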
# Chain of human ether-à-go-go-related gene (hERG) potassium channel (Q12809 whole entry, looked up): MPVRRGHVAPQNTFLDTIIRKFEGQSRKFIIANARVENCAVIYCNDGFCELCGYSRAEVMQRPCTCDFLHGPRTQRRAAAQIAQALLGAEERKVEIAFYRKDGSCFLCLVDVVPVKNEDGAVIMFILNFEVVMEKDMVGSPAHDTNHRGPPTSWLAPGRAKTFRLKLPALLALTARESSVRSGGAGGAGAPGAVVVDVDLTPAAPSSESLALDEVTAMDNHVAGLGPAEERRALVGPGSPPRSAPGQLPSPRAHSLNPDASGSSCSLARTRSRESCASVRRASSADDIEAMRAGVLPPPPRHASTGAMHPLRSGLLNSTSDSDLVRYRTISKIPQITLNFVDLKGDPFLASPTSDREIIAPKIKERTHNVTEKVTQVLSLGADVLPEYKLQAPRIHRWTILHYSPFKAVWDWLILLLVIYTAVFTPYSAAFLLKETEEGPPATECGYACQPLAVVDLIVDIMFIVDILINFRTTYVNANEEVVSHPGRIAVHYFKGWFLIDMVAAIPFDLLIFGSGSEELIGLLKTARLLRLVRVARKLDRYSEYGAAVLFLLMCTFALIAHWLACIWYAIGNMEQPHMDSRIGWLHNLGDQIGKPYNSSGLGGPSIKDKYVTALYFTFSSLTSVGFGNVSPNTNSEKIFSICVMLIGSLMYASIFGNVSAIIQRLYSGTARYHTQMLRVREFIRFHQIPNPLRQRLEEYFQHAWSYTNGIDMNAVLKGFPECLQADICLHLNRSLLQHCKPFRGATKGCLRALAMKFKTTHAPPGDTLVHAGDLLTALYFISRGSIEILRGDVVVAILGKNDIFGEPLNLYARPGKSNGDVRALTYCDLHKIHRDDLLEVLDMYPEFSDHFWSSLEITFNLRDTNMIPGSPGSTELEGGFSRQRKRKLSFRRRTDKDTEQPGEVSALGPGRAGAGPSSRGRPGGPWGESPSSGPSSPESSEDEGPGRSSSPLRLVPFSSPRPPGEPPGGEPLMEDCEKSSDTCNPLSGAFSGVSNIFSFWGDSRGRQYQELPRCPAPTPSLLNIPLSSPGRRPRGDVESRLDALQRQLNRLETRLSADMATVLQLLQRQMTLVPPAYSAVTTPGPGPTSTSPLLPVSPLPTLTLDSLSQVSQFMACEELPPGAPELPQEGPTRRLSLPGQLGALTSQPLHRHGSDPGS
row,SMILES,"hERG current change (%, negative = inhibition) at 10uM [%]"
1,CC(C)[C@@H](CSc1ccccc1)N1CCN(Cc2ccccc2)CCC1=O,-63.4
2,CCOC(=O)c1c(CN2CCOCC2)n(-c2ccccc2)c2cc(Br)c(OC)cc12,3.27
3,CCC(=O)c1c[nH]c(C(=O)NCc2ccccc2OC)c1,-6.15
4,COc1ccc(C(=O)NCCc2ccc(Cl)cc2)cc1S(=O)(=O)N1CCCCC1C (stereo not shown),-52.3
5,Fc1ccc(-[n+]2nc(Nc3ccccc3)sc2-c2ccc(OCc3ccccc3)cc2)cc1.[Cl-],-20.5
6,COc1ccc(CN(C)Cc2c(O)ccc3ccccc23)cc1,-24.7
7,CCN(CC)CCN(C(=O)c1ccc([N+](=O)[O-])cc1)c1nc2ccc(OC)cc2s1.Cl,-49.7
8,CCSc1ccc([C@@H]2[C@H]3C(=O)N(C)C(=O)[C@H]3[C@]3(C(=O)OC)CCCCN23)cc1OC.O=C(O)C(F)(F)F,-8.41
9,O=C(NC1CCCCC1)C12CC3CC(C1)CC(n1cncn1)(C3)C2,0.934
10,O=C(CCOc1ccccc1)Nc1ccnn1C1CCN(Cc2ccc(CO)o2)CC1,6.52
11,O=C(NCCc1cn2ccccc2n1)c1cc(COc2c(F)cccc2F)on1,-64.9
12,O=C(Cc1ncc(C(F)(F)F)cc1Cl)N1CCN(c2ccc(F)cc2)CC1,-41.3
13,O=C(CN1CCN(C(=O)N2CCOCC2)CC1)Nc1cc(Cl)ccc1Cl,-59.9
14,COC(=O)c1ccccc1NC(=O)NCc1ccccc1,-3.24
15,CO/N=C/c1ccc(N2CCCC2)c([N+](=O)[O-])c1,-1.34
16,CC(C)c1csc(CN2CCN(Cc3ccc(F)c(F)c3)C(CCO)C2)n1 (stereo not shown),-19.3
17,O=C(c1ccco1)N1CCN(Cc2cn[nH]c2-c2ccc(F)cc2F)CC1,-12.8
18,CCOC(=O)C(CC)(CCC(=O)O)c1csc(Nc2ccc(C)cc2)n1 (stereo not shown),16.5
19,CC(C)[C@H](NC(=O)OCc1ccccc1)C(=O)OCC(=O)Nc1ccc(N2CCOCC2)cc1,-15.1
20,O=C(CCc1c[nH]c2ccccc12)NC1CC1,14.1
21,COC(=O)C(C)Oc1ccc(Cl)c(CN2OCC(C)(C)C2=O)c1 (stereo not shown),5.26
22,COCCN1C=C2C(=O)C(C)(OC(=O)CCC(=O)OC)C(=O)C(Br)=C2C=C1c1ccc(OC)cc1 (stereo not shown),7.96
23,CCOc1ccc(C(=S)N2CCCC2)cc1,-7.78

row,SMILES,"hERG current change (%, negative = inhibition) at 10uM [%]"
1,O=C(Oc1ccnc2cc(Cl)ccc12)N1CCCCCC1,-23
2,Cc1cc(NC(=O)COc2ccc(F)c(Cl)c2)no1,17.7
3,COC(=O)c1cn(NC(=O)C2CCC(C(C)(C)C)CC2)c(=O)c2ccccc12 (stereo not shown),13.7
4,Cc1cc(Br)c(S(=O)(=O)NCCN2CCOCC2)cc1C,7.8
5,CC[C@]12CCCN3CCc4c(n(c5ccccc45)C(=O)C1)[C@@H]32,-75
6,CC1(C)Cc2c(C#N)c(NCCO)nc(-c3ccco3)c2CO1,-4.23
7,CN(Cc1ccc(F)cc1Cl)S(=O)(=O)c1cccs1,-62
8,COc1ccc(CN(C)C(=O)COC(=O)c2ccc3c(c2)OCO3)cc1OC,-3.84
9,O=C(NCC1CCCO1)C(c1ccncc1)N(Cc1cccs1)C(=O)Cn1nnc(-c2ccc(F)cc2)n1 (stereo not shown),-60.1
10,CCc1ccc(N(C(=O)Cc2cccs2)C(C(=O)NC2CCCCC2)c2cn(C)nc2C)cc1 (stereo not shown),-21.4
11,O=C(C[n+]1cc(Br)cc(Br)c1)c1ccccc1.[Br-],8.53
12,CNc1ccccc1C(=O)OCC(=O)N(CCOC)c1c(N)n(CC(C)C)c(=O)[nH]c1=O,9.81
13,COc1ccc(OC)c(N(CC(=O)NCCSCc2ccco2)S(=O)(=O)c2ccc(OC)c(OC)c2)c1,-22.6
14,Cc1ccc(-c2cnc(NC(=O)CCC(=O)N3CCCCC3)n2C)cc1,-6.45
15,O=C(c1ccc([N+](=O)[O-])o1)N1CCN(Cc2ccccc2)CC1,2.99
16,NC(=O)COC(=O)CC12CC3CC(CC(Br)(C3)C1)C2,24.6
17,C/C(=N\NC(=O)c1nnn(-c2nonc2N)c1-c1cccs1)c1ccc(C)cc1,-0.452
18,CCC1(c2ccc(F)cc2)NC(=O)N(CC(=O)N2CC(=O)Nc3ccccc32)C1=O (stereo not shown),-5.52
19,COc1ccc2c(c1)CCc1c(C(=O)NCCCn3ccnc3)noc1-2,-50.2
20,COc1cccc(CC2(CO)CCN(S(=O)(=O)c3ccc(OC)cc3OC)CC2)c1,-10.7
21,CCOC(=O)C1CCN(C(=O)c2ccc(OCC(=O)Nc3ccc(OCC)cc3)c(OC)c2)CC1,-19.5
22,COCCNC(=O)C(=O)NCC1OCCN1S(=O)(=O)c1ccc(C)cc1 (stereo not shown),15.7
23,COc1ccc(CNC(=O)CSc2nnc(C)c(=O)[nH]2)cc1,18.2

row,SMILES,"hERG current change (%, negative = inhibition) at 10uM [%]"
1,O=C(CSc1ncn[nH]1)Nc1ccc(S(=O)(=O)N2CCCC2)cc1,14.5
2,O=C(c1ccc(Cl)cc1)N1CCN(C(=O)c2ccco2)CC1,-21
3,Cc1ccnn1C(C)C(=O)O (stereo not shown),26.3
4,CCOC(=O)c1nnn2c1nc(N1CCN(c3ccccc3)CC1)c1ccccc12,-62.4
5,O=C(CSc1nc2ccccc2s1)N1CCN(C(=O)c2ccco2)CC1,-41.3
6,O=C(/C=C/c1ccccc1)Nc1cccnc1,-26
7,Cc1ccc(-c2ccc(C(=O)O)[nH]2)cc1,-19.1
8,[Cl-].[NH3+]CCCn1c(C(=O)c2ccc(Cl)cc2)c2ccc([N+](=O)[O-])cc2[n+]1[O-],-63.8
9,O=C(Nc1ccc(C(=O)N2CCCCC2)cc1)c1ccc([N+](=O)[O-])cc1,-1.34
10,Cc1cc(OCC(=O)N2CCCC2)ccc1Cl,-0.71
11,Br.Cc1ccc(C)c(C(=O)CN2C3=NCCCN3c3ccccc32)c1,-69.2
12,C=CCn1c(SCC(=O)Nc2ccc(N3CCOCC3)cc2)nc2ccccc2c1=O,3.75
13,CCN(C(=O)c1sc(N)c(C#N)c1C)C1CCCCC1,9.21
14,O=C(Nc1cccc(NC(=O)c2ccc(Br)cc2)c1)c1ccccc1,18
15,CCN(CC)CCNC(=O)c1ccc(Sc2ccc(C)cc2)c(NC(C)=O)c1,-58.2
16,COC(=O)C1=C(c2ccc(S(C)(=O)=O)cc2)C[C@@H]2CC[C@H]1N2C(=O)NCc1ccc(C(F)(F)F)cc1,-59.3
17,O=C(CCCN1C(=O)c2cccc3cccc(c23)C1=O)N1CCN(c2ccc(F)cc2)CC1,-1.91
18,CC(C)Cc1nnc(NC(=O)CCC(=O)N2CCN(c3ccccc3)CC2)s1,13.2
19,COc1ccccc1C(=O)NCC(=O)OCC(=O)c1cccc2ccccc12,4.06
20,CCCCN(CCCC)CCNC(=O)c1cn(CC)c2ccc(S(=O)(=O)N3CCCC3)cc2c1=O,-65.7
21,CCn1nccc1C(=O)Nc1nc2ccccc2n1CCN1CCCCC1,-39.8
22,O=C(NCC1CCCO1)c1ccc(Oc2ccc([N+](=O)[O-])cc2)cc1 (stereo not shown),-60.8
23,[N-]=[N+]=CC(=O)OC[C@H](N)C(=O)O,10.8

row,SMILES,"hERG current change (%, negative = inhibition) at 10uM [%]"
1,Cc1oc(-c2cccc(Cl)c2)nc1CN1CCC(C(=O)NCc2ccco2)CC1,-78
2,Cc1ccc(S(=O)(=O)N(C)C)cc1NC(=O)C1Cc2ccccc2CN1C(=O)c1ccco1 (stereo not shown),-9.91
3,CC1CCN(CCOc2cc(Cl)ccc2Cl)CC1,-33.8
4,NNC(=O)c1ccc2[nH]c3c(c2c1)CCCC3,5.31
5,CCOc1ccc(-c2cnc(NCc3cccc4ccccc34)n2CCOC)cc1.O=C(O)C(=O)O,-58.8
6,Fc1ccccc1N1CCN(Cc2c(F)cccc2F)CC1,7.89
7,CC(C)(C)n1nnnc1C(c1cccnc1)N1CCN(C2CCCCC2)CC1 (stereo not shown),-2.19
8,Cc1cc(C(=O)Nc2c(C)nn(Cc3ccc(Cl)cc3)c2C)no1,-15.4
9,COc1ccc(/C=N/NC(=O)c2ccc(OC)c(OC)c2)cc1COc1c(F)c(F)c(F)c(F)c1F,5.91
10,c1ccc(SCCN2CCc3ccccc3C2)cc1,-19.3
11,CCc1ccc(NC(=O)CSc2nc3ccccc3c(=O)n2CCN2CCOCC2)cc1,-67.6
12,COc1cccc(-n2c(CN3CCN(C)CC3)nc3ccc([N+](=O)[O-])cc3c2=O)c1,-33.1
13,CCOCCCn1c(=NC(=O)c2ccco2)c(C(=O)OCC)cc2c(=O)n3cccc(C)c3nc21,-74
14,CCN(CC)c1ccc2cc(C(=O)NCc3ccc(F)cc3)c(=N)oc2c1,-23.4
15,Cl.OCCN1CCN(CCOc2cccc(Cl)c2)CC1,-15.6
16,Clc1ccc(-c2nc(N3CCCCC3)nc3ccccc23)cc1,4.29
17,Cc1cccc(C(=O)N2CCCN(C(=O)c3cccc(C)c3)CC2)c1,-0.26
18,Cc1ccccc1N/N=C/c1ccc(N2CCOCC2)cc1,-2.55
19,CC(=O)C(C)Oc1ccc2c3c(c(=O)oc2c1)CCCCC3 (stereo not shown),2.1
20,Cc1ccc(C(=O)Nc2ccc3c(c2)OCO3)cc1S(=O)(=O)N1CCCCC1,-18.8
21,COC(=O)C1=C[C@@H](C(=O)OC)[C@@H]2C3=C(C(=O)[C@]2(CC(C)C)NC(=O)c2ccccc2)[C@H](C)n2c(=O)n(-c4ccccc4)c(=O)n2[C@@H]3C1,-8.87
22,CSc1ccccc1OC1CCN(Cc2ccccc2)CC1.Cl,-24.3
